PostGolgi yeast = growth inhibition of a yeast mutant, post-Golgi transport screen; actives 0.9% (n = 98,000); post-Golgi transport phenotypic cell assay; inhibition, % at 10 µM;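 also: yeast cells grown in 1536-well plates; yeast grown about 18 h at 30C before absorbance read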
PostGolgi ctrl = inhibits growth of the yeast control strain | efflux-deficient yeast background strain, growth absorbance A615, 16 h | inhibition, % at 10 µM | actives 5% (n = 98,000)
Measles CPE = protection of cells from measles virus | Measles virus-infected cells, CPE protection, absorbance | protection (pct of control), % at 4 µM | actives 1.5% (n = 140,000) | AID 841; in the data active = protection mostly above about 24%, no sharp cut-off; inactive = mostly below about 26%
MT1-MMP txn act = MT1-MMP promoter transcription activation; HT1080 MT1-MMP promoter luciferase reporter, luminescence, overnight; active compounds read high; activation factor at 10 µM; actives 0.16% (n = 86,000); AID 750;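 active = activation factor of at least 2 for MT1-MMP transcription at 10 µM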
* = called active by the depositor; x = not tested or not shown. Rows were chosen to be rich in hits. Some 5.3% of all compounds tested hit in one or more screens of this group. Rule as the data show it, unless noted: active = inhibition above about 30%; inactive = the rest.

SMILES	PostGolgi yeast	PostGolgi ctrl	Measles CPE	MT1-MMP txn act
C=CCNCC(=O)NN=C(c1ccccc1)c1ccccc1	8	-8	14	x
O=C(NNC(=O)c1ccco1)c1cccc([N+](=O)[O-])c1	-9	7	2	x
O/N=C1/C2C3CC4C5C3C1C5C1(OCCO1)C42 (configuration not stated)	-3	-6	51*	1.1
COc1ccc([N+](=O)[O-])cc1NC(=O)CSCc1ccccc1	x	x	15	x
Cc1c(Cl)cccc1NC(=S)NN1CCOCC1	2	7	3	1
Cc1cccc(C)c1NC(=O)N1CCC(n2c(=O)[nH]c3ccccc32)CC1	-7	33*	9	x
CC(=O)N1CCc2cc(C(=O)CN3CCN(c4cccc(Cl)c4)CC3)ccc21	-18	4	10	0.9
c1ccc(-c2nc(CSc3nnnn3-c3ccccc3)cs2)cc1	-13	49*	4	x
O=C(Nc1ccccc1N1CCN(C(=O)c2ccccc2)CC1)c1cc2ccccc2o1	-4	36*	11	1.4
Cc1c(C(=O)N/N=C/C(C)C)[nH]c2c([N+](=O)[O-])cccc12	x	x	6	x
O=C(CN1C(=O)NC2(CCCCCCC2)C1=O)NC(=O)NCc1ccco1	8	38*	10	1.1
CCOC(=O)c1c(C)n(C)c2ccc(OC)c(NC(=O)CCN3CCSCC3)c12	-8	4	37*	1.3
Cc1nnc(SCC(=O)N2c3ccccc3CC2C)[nH]c1=O (configuration not stated)	x	x	11	x
O=[N+]([O-])c1ccc2nc(/C=C/c3ccc(Cl)cc3)[nH]c2c1	47*	75*	x	x
CCCN(CCC)S(=O)(=O)c1ccc(C(=O)Nc2nc(-c3ccccc3)c(C(=O)OCC)s2)cc1	x	x	50*	x
Cn1c(=O)c2c(nc(SCCN3CCOCC3)n2Cc2cccc3ccccc23)n(C)c1=O	-6	21	98*	1.2
CCOC(=O)C1CCCN(c2cc(C)nc3cc(-c4ccc(F)cc4)nn23)C1 (configuration not stated)	0	42*	7	1.1
C=CCn1c(COc2ccc3c(c2)CCCC3)nnc1SCC(=O)Nc1cccc(SC)c1	2	7	10	x
O=C1C=C(NCc2ccco2)CC(c2ccc(Cl)cc2)C1 (configuration not stated)	x	41*	9	1.7
O=C(CN(C1CCCCC1)C1CCCCC1)N1CCc2ccccc2C1	30	12	4	x
O=C(Nc1nnc(COc2ccccc2)s1)c1ccco1	-6	24	45*	1.1
O=C(COC(=O)CCSc1ccccc1)NCc1ccccc1Cl	x	x	75*	x
COc1ccc2cc(C(=O)N3CCCCCC3)sc(=O)c2c1OC	8	7	8	1.3
Cc1ccc(C)c(SCc2noc(C(=O)NCC3CCCO3)c2C(=O)O)c1 (configuration not stated)	-4	17	4	x
CCn1cnc2sc(C(=O)N3CCN(c4ccc(OC)cc4)CC3)c(C)c2c1=O	-4	32*	13	1
SMILES	PostGolgi yeast	PostGolgi ctrl	Measles CPE	MT1-MMP txn act
Cn1c(=O)n(C)c2cc(/C=C3/SC(=O)N(CC(=O)N4CCOCC4)C3=O)ccc21	x	x	8	x
CCn1c(CC(C)C)n[nH]c1=S	1	-3	5	1.2
O=[N+]([O-])c1ccc(-c2cnc(SCc3ccccc3Cl)[nH]2)cc1	4	42*	13	x
O=C(c1ccc(Cl)cc1)c1cc(-c2ccccn2)c(N2CCOCC2)s1	4	49*	19	x
N#Cc1cccc(NC(=S)Nc2ccccc2)c1	x	x	2	x
CCOC(=O)c1nc(N2CCN(C(=O)OCC)CC2)c2c3c(sc2n1)CCCC3	7	37*	6	0.9
CC(C)Oc1ccc(C(=O)N2CCCc3ccccc32)cc1	-5	31*	2	1.3
CN(Cc1ccccc1)c1nc2c(c(=O)n(C)c(=O)n2C)n1CCCc1ccccc1	0	43*	15	1.1
c1ccc2c(c1)CCN(c1nc(CN3CCOCC3)nc3sc4c(c13)CCCC4)C2	x	x	10	x
COc1ccc(/C=C/C(=O)NCCCc2ccccc2)cc1OC	x	x	4	x
Cc1ccc(C(=O)COC(=O)C2CC(=O)N(c3nc(-c4ccccc4)cs3)C2)cc1 (configuration not stated)	4	-1	15	x
CCOC(=O)N1CCC(NC(=O)C2CCN(c3ccc(N4CCOCC4)nn3)CC2)CC1	-5	36*	48*	1.3
CCc1ccccc1N1CSC2=C(C#N)C(c3ccccc3F)CC(=O)N2C1 (configuration not stated)	0	34*	8	1
COc1ccc(-c2nnc3n2N=C(c2ccccc2)CS3)cc1OC	x	x	x	1.1
CC1CCCN(CCOCCOc2ccc(Cl)cc2Br)C1 (configuration not stated)	103*	22	8	x
Nc1c(-c2ccccc2)nc(Cl)nc1-c1ccccc1	1	4	9	x
Cc1cccc(OCC(=O)Nc2ccccc2N2CCN(C(=O)C(C)C)CC2)c1C	3	42*	3	1.1

Bioassay records as filed in PubChem.
